# From PubChem BioAssay (NCATS)
# Records with an inconclusive call do not appear. Entries that show only a call come without a potency. The source made the active and inactive calls. Calls come from the whole dose curve; as a rule, active = well fitted inhibition curve with a large enough effect; inconclusive = small, poorly fitted or top-dose-only effect; inactive = flat fitted curve, though single readings scatter.
# Test system: HACAT
# Experiment: qHTS assay to identify novel small-molecules to repurpose for Merkel cell carcinoma treatment (AID 1296009); note: nearly all actives have a fitted effect of over 60% in size
# Conditions: MCC and control cell lines, CellTiter-Glo viability, 72 h; at 44.8 µM (top of the series) unless noted
# Method in brief: (§1)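 Cells were treated for 72 hr at 37 degree celsius with compounds in 8- or 11-point dose response. Viability was read by CellTiter-Glo luminescence, normalized to no-cell (cytotoxicity) and DMSO controls.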
row,SMILES,outcome
1,CCN(Cc1ccncc1)C(=O)C(CO)c1ccccc1 (configuration not stated),inactive
2,CCCCCN(CCCCC)C(=O)C(CCC(=O)O)NC(=O)c1ccc(Cl)c(Cl)c1 (configuration not stated),inactive
3,O=C1CC2(CCCC2)CC(=O)N1CCCCN1CCN(c2ncccn2)CC1,inactive
4,NC(Cc1ccc(Cl)cc1)C(=O)O (configuration not stated),inactive [at 0.588 µM]
5,CC(=O)OCC1=C(C(=O)O)N2C(=O)[C@@H](NC(=O)Cc3cccs3)[C@H]2SC1,inactive
6,COc1cc(Cc2cnc(N)nc2N)cc(OC)c1OC,inactive
7,CCCNC(C)C(=O)Nc1ccccc1C (configuration not stated),inactive
8,CNC1(C)C2CCC(C2)C1(C)C (configuration not stated),inactive
9,Cc1scc2c1N(C(=O)CN1CCN(C)CC1)c1ccccc1NC2=O,inactive
10,CCCOc1ccccc1-c1nc2n[nH]nc2c(=O)[nH]1,inactive
11,CC(C)NNC(=O)c1ccncc1,inactive
12,Nc1c2c(nc3ccccc13)CCCC2O (configuration not stated),inactive
13,NC(=O)c1ncn([C@@H]2O[C@H](CO)[C@@H](O)[C@H]2O)c1O,inactive
14,Cc1nc2c([nH]1)c(=O)n(C)c(=O)n2Cc1ccco1,inactive
15,CC(=O)OC(C)C[N+](C)(C)C (configuration not stated),inactive
16,NC(=Nc1ccccc1)Nc1ccccc1,inactive
17,FC(F)(F)c1ccccc1-n1ccnc1,inactive
18,CCN1CCc2nc(N)oc2CC1,inactive
19,C[N+](C)(C)CCOC(=O)CCC(=O)OCC[N+](C)(C)C,inactive
20,CN(C)CCOC(=O)COc1ccc(Cl)cc1,inactive
21,NC/C=C/C(=O)O,inactive
22,CCN1CCC[C@H]1CNC(=O)c1c(O)c(Cl)cc(Cl)c1OC,inactive

# Test system: HEK293T
# Experiment: as above
# Conditions: MCC and control cell lines, CellTiter-Glo viability, 72 h; at 44.8 µM (top of the series) unless noted
# Method in brief: as §1
row,SMILES,outcome
1,NC(Cc1ccc(Cl)cc1)C(=O)O (configuration not stated),inactive [at 0.588 µM]
2,CCCN(CCC)CCc1cccc2c1CC(=O)N2,inactive
3,CCCN(CCC)C(=O)C(CCC(=O)O)NC(=O)c1ccccc1 (configuration not stated),inactive
4,COc1cc(Cc2cnc(N)nc2N)cc(OC)c1OC,inactive
5,Nc1c2c(nc3ccccc13)CCCC2O (configuration not stated),inactive
6,Cc1cc(C)c(/C=C2\C(=O)Nc3ccccc32)[nH]1,inactive
7,NC(=Nc1ccccc1)Nc1ccccc1,inactive
8,CCN1CCc2nc(N)oc2CC1,inactive
9,NC/C=C/C(=O)O,inactive
10,CCN1CCC[C@H]1CNC(=O)c1c(O)c(Cl)cc(Cl)c1OC,inactive

# Test system: MCC-13
# Experiment: as above
# Conditions: MCC and control cell lines, CellTiter-Glo viability, 72 h; series mostly up to 46 µM
# Method in brief: as §1
SMILES,Potency,"activity change, negative = cytotoxicity"
CCN(Cc1ccncc1)C(=O)C(CO)c1ccccc1 (configuration not stated),inactive,
NC(=O)c1cn(Cc2c(F)cccc2F)nn1,inactive,
CCCCCN(CCCCC)C(=O)C(CCC(=O)O)NC(=O)c1ccc(Cl)c(Cl)c1 (configuration not stated),inactive,
O=C1CC2(CCCC2)CC(=O)N1CCCCN1CCN(c2ncccn2)CC1,inactive,
NC(Cc1ccc(Cl)cc1)C(=O)O (configuration not stated),,20.3% [at 0.597 µM] (inactive)
CCCN(CCC)CCc1cccc2c1CC(=O)N2,inactive,
O=C(O)CN(CCOCCOCCN(CC(=O)O)CC(=O)O)CC(=O)O,,-0.433% [at 0.597 µM] (inactive)
CCN(CC)CCNC(=O)c1ccc(NC(C)=O)cc1,inactive,
CCCN(CCC)C(=O)C(CCC(=O)O)NC(=O)c1ccccc1 (configuration not stated),inactive,
O=C(O)CCCCCCCC(=O)O,inactive,
Cc1ccc(/C(=C\CN2CCCC2)c2ccccn2)cc1,inactive,
CC(=O)OCC1=C(C(=O)O)N2C(=O)[C@@H](NC(=O)Cc3cccs3)[C@H]2SC1,inactive,
COc1cc(Cc2cnc(N)nc2N)cc(OC)c1OC,inactive,
CCCNC(C)C(=O)Nc1ccccc1C (configuration not stated),inactive,
CNC1(C)C2CCC(C2)C1(C)C (configuration not stated),inactive,
Cc1scc2c1N(C(=O)CN1CCN(C)CC1)c1ccccc1NC2=O,inactive,
CCCOc1ccccc1-c1nc2n[nH]nc2c(=O)[nH]1,inactive,
CC(C)NNC(=O)c1ccncc1,inactive,

SMILES,Potency,"activity change, negative = cytotoxicity"
Nc1c2c(nc3ccccc13)CCCC2O (configuration not stated),inactive,
NC(=O)c1ncn([C@@H]2O[C@H](CO)[C@@H](O)[C@H]2O)c1O,inactive,
Cc1nc2c([nH]1)c(=O)n(C)c(=O)n2Cc1ccco1,inactive,
Cc1cc(C)c(/C=C2\C(=O)Nc3ccccc32)[nH]1,inactive,
CC(=O)OC(C)C[N+](C)(C)C (configuration not stated),inactive,
CCn1cc(C(=O)O)c(=O)c2cc3c(cc21)OCO3,inactive,
CC(=O)Nc1nnc(S(N)(=O)=O)s1,inactive,
NC(=Nc1ccccc1)Nc1ccccc1,inactive,
FC(F)(F)c1ccccc1-n1ccnc1,inactive,
CCCCOCCOCCOCc1cc2c(cc1CCC)OCO2,inactive,
CCN1CCc2nc(N)oc2CC1,inactive,
O=C(CCNNC(=O)c1ccncc1)NCc1ccccc1,inactive,
C[N+](C)(C)CCOC(=O)CCC(=O)OCC[N+](C)(C)C,inactive,
CN(C)CCOC(=O)COc1ccc(Cl)cc1,inactive,
NC/C=C/C(=O)O,inactive,
CCN(CC)CC(=O)Nc1c(C)cccc1C,inactive,
CCN1CCC[C@H]1CNC(=O)c1c(O)c(Cl)cc(Cl)c1OC,inactive,

# Test system: MCC-26
# Experiment: as above
# Conditions: MCC and control cell lines, CellTiter-Glo viability, 72 h; series mostly up to 46 µM
# Method in brief: as §1
SMILES,Potency,"activity change, negative = cytotoxicity"
CCN(Cc1ccncc1)C(=O)C(CO)c1ccccc1 (configuration not stated),inactive,
NC(=O)c1cn(Cc2c(F)cccc2F)nn1,inactive,
CCCCCN(CCCCC)C(=O)C(CCC(=O)O)NC(=O)c1ccc(Cl)c(Cl)c1 (configuration not stated),inactive,
O=C1CC2(CCCC2)CC(=O)N1CCCCN1CCN(c2ncccn2)CC1,inactive,
NC(Cc1ccc(Cl)cc1)C(=O)O (configuration not stated),,17.1% [at 0.597 µM] (inactive)
CCCN(CCC)CCc1cccc2c1CC(=O)N2,inactive,
O=C(O)CN(CCOCCOCCN(CC(=O)O)CC(=O)O)CC(=O)O,,19.1% [at 0.597 µM] (inactive)
CCN(CC)CCNC(=O)c1ccc(NC(C)=O)cc1,inactive,
CCCN(CCC)C(=O)C(CCC(=O)O)NC(=O)c1ccccc1 (configuration not stated),inactive,
O=C(O)CCCCCCCC(=O)O,inactive,
Cc1ccc(/C(=C\CN2CCCC2)c2ccccn2)cc1,inactive,
CC(=O)OCC1=C(C(=O)O)N2C(=O)[C@@H](NC(=O)Cc3cccs3)[C@H]2SC1,inactive,
COc1cc(Cc2cnc(N)nc2N)cc(OC)c1OC,inactive,
CCCNC(C)C(=O)Nc1ccccc1C (configuration not stated),inactive,
CNC1(C)C2CCC(C2)C1(C)C (configuration not stated),inactive,
Cc1scc2c1N(C(=O)CN1CCN(C)CC1)c1ccccc1NC2=O,inactive,
CCCOc1ccccc1-c1nc2n[nH]nc2c(=O)[nH]1,inactive,
CC(C)NNC(=O)c1ccncc1,inactive,

SMILES,Potency,"activity change, negative = cytotoxicity"
Nc1c2c(nc3ccccc13)CCCC2O (configuration not stated),inactive,
NC(=O)c1ncn([C@@H]2O[C@H](CO)[C@@H](O)[C@H]2O)c1O,inactive,
Cc1nc2c([nH]1)c(=O)n(C)c(=O)n2Cc1ccco1,inactive,
Cc1cc(C)c(/C=C2\C(=O)Nc3ccccc32)[nH]1,inactive,
CC(=O)OC(C)C[N+](C)(C)C (configuration not stated),inactive,
CCn1cc(C(=O)O)c(=O)c2cc3c(cc21)OCO3,inactive,
CC(=O)Nc1nnc(S(N)(=O)=O)s1,inactive,
NC(=Nc1ccccc1)Nc1ccccc1,inactive,
FC(F)(F)c1ccccc1-n1ccnc1,inactive,
CCCCOCCOCCOCc1cc2c(cc1CCC)OCO2,inactive,
CCN1CCc2nc(N)oc2CC1,inactive,
O=C(CCNNC(=O)c1ccncc1)NCc1ccccc1,inactive,
C[N+](C)(C)CCOC(=O)CCC(=O)OCC[N+](C)(C)C,inactive,
CN(C)CCOC(=O)COc1ccc(Cl)cc1,inactive,
NC/C=C/C(=O)O,inactive,
CCN(CC)CC(=O)Nc1c(C)cccc1C,inactive,
CCN1CCC[C@H]1CNC(=O)c1c(O)c(Cl)cc(Cl)c1OC,inactive,
